# High-throughput results as filed in PubChem.
# LRH-1 inv ag – inverse agonists of human LRH-1 (NR5A2); O00482; HEK293T StAR-luciferase reporter, LRH-1 transfected, 24 h; inhibition, % at 3.6 µM; 360,000 compounds, 0.13% hits;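 active = inhibition above the mean inhibition of all tested compounds plus 3 SD, cut at about 73% in these data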
# Target sequence (O00482 whole entry, looked up): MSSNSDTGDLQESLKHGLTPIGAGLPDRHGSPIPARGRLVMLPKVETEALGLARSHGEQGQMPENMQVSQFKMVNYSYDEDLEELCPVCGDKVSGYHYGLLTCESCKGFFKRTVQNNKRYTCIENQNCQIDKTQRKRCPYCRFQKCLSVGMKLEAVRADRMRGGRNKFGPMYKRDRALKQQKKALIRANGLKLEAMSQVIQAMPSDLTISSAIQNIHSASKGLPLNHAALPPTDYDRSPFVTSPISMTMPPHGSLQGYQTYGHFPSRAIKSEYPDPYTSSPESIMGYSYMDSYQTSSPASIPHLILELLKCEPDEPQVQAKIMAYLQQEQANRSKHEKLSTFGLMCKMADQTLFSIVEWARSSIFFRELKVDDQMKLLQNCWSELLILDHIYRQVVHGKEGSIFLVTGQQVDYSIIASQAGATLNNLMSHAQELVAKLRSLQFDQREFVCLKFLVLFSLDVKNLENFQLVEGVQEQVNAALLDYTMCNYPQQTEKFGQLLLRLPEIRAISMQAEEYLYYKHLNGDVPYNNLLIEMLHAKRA
# COUP-TFII inh – NR2F2 (human) inhibition, primary screen; HEK293T NGFI-A luciferase reporter, luminescence; inhibition, % at 8.6 µM; P24468; AID 686940; 370,000 compounds, 0.7% hits;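 active = inhibition above a per-plate cutoff, mean inhibition of test wells between control levels plus 3 SD, cut at about 38% in these data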;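 also: cells cotransfected with COUP-TFII expression vector driving the NGFI-A reporter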
# NCOA3 inh – human NCOA3 inhibition; Q9Y6Q9; HEK293 GAL4-SRC3 luciferase reporter, luminescence; inhibition, % at 3.6 µM; 360,000 compounds, 0.17% hits; AID 588352;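 active = inhibition above a per-campaign cutoff, the mean of all compounds plus 3 SD, cut at about 60% in these data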;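 also: higher means less SRC3-driven luciferase light from the GAL4 reporter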
# SRC2 inh – inhibits human steroid receptor coactivator 2 | Q15596 | HEK293 GAL4-SRC2 luciferase reporter, luminescence | inhibition, % at 9 µM | 370,000 compounds, 0.17% hits | AID 651957;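 active = inhibition above the mean inhibition of all tested compounds plus 3 SD, set per campaign, cut at about 52% in these data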
# GalR3 antag – human GalR3 antagonism; AID 651719; inhibition, % at 3 µM; HEK293 GalR3-CNG cAMP membrane potential fluorescence; galR3 body fused to GalR1 C-terminus; O60755; 360,000 compounds, 0.44% hits;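 active = inhibition above the screen-wide average plus 3 SD, cut at about 13% in these data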;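 also: forskolin and galanin both at EC90 stimulate the cells; cAMP rise reported by CNG channel membrane potential dye signal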
# SRC1 inh – inhibits human SRC1 coactivator. HEK293 GAL4-SRC1 luciferase reporter, luminescence. inhibition, % at 3.6 µM. 360,000 compounds, 0.12% hits. AID 588354;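 active = inhibition above the campaign mean plus 3 SD, with each screening campaign given its own cutoff, cut at about 60% in these data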
# VP16 Luc counter – counter-screen for COUP-TFII antagonists: inhibitors of VP16 | shares compounds with COUP-TFII inh | 2,500 compounds, 25% hits | HEK293 Gal4-VP16 luciferase reporter, luminescence | AID 687007 | inhibition, % at 8.5 µM; in the data active = inhibition above about 13%
# COUP-TFII conf – COUP-TFII (NR2F2) inhibition, confirmation assay | shares compounds with COUP-TFII inh | HEK293 NGFI-A luciferase reporter, luminescence | inhibition, % at 8.5 µM | 2,500 compounds, 45% hits | AID 687008;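 active = mean inhibition over three repeats above a set limit taken from the earlier primary screen, cut at about 38% in these data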
# Numbers stand for hits; . = inactive; / = no result shown. Hits are enriched below; roughly 1.1% of the tested compounds scored in any of these assays.
SMILES,LRH-1 inv ag,COUP-TFII inh,NCOA3 inh,SRC2 inh,GalR3 antag,SRC1 inh,VP16 Luc counter,COUP-TFII conf
CCOc1ccc(NC(=O)N2C[C@H]3C[C@@H](C2)c2cccc(=O)n2C3)cc1,.,.,.,.,.,.,/,/
Cn1nc(-c2ccc(OCC(=O)N3CCN(Cc4ccccc4)CC3)cc2)c2ccccc2c1=O,.,55,.,.,.,.,.,.
COc1ccc(CCN)cc1S(N)(=O)=O,.,.,/,.,.,/,/,/
CC1CCCC(C)N1/N=C/c1c[nH]c2ccc(Br)cc12 (stereo not drawn),.,.,.,.,.,.,/,/
COC1CCC(OC2CC(C3(C)CCC4(CC(O)C(C)C(C(C)/C=C(\C)C(=O)C(C)CC(C)C(=O)O)O4)O3)OC3(OC(C4OC(O)(CO)C(C)CC4C)CC3C)C2C)OC1C (stereo not drawn),.,.,.,.,.,.,/,/
Cc1cc(O)c2c(c1)C(=O)[C@@]13C(=C2O)C(=O)[C@H]2C(O)[C@@H]1[C@H]1C(O)[C@@H]3C(=O)C3=C(O)c4c(O)cc(C)cc4C(=O)[C@@]312 (stereo partly drawn),/,41,/,.,/,/,.,.
C[C@@H]1O[C@@H](O[C@H]2C[C@@H](O)[C@]3(CO)[C@@H]4C(CC[C@]3(O)C2)[C@@]2(O)CC[C@H](C3COC(=O)C3)[C@@]2(C)C[C@H]4O)[C@H](O)[C@H](O)[C@H]1O (stereo partly drawn),99,64,67,.,16,.,14,58
OC1CN2CCCC(O)C2C1O (stereo not drawn),/,.,/,.,.,/,/,/
CC(CCN1CC1)=NNC(=O)Nc1cccc2ccccc12,.,.,.,.,.,.,/,/
C=C(C)CSc1nnc([C@@H](N)Cc2c[nH]c3ccccc23)o1,.,.,.,.,.,.,/,/
c1ccc(-c2cc(-c3ccccc3)[n+](-c3ccccc3)c(-c3ccccc3)c2)cc1,.,73,66,.,.,.,15,45
C[C@H]1CCC/C=C/[C@@H]2C[C@H](O)C[C@H]2[C@@H](O)/C=C/C(=O)O1,.,53,.,.,.,.,18,.
Cc1ccccc1-[n+]1c(-c2ccccc2)cc(-c2ccccc2)cc1-c1ccccc1,.,68,67,.,.,.,22,77
COc1ccc2c(c1)[C@@]13CCC=C[C@H]1[C@@H](C2)NCC3,.,.,.,.,/,.,/,/
CC(=O)c1cn(CCCOc2ccccc2)c2ccccc12,.,45,.,.,.,.,.,.
COc1ccc(CC2C(=O)NC(C)C(=O)N(C)C3C(=O)N(C)C(Cc4ccc(O)c(c4)Oc4ccc(cc4)C3O)C(=O)NC(C)C(=O)NC(C)C(=O)N2C)cc1 (stereo not drawn),99,89,94,75,.,96,27,91
c1ccc2[nH]c(CCNC3CCCCC3)nc2c1,.,.,.,.,.,.,/,/
CN(C)c1ccc(-[n+]2c(-c3ccccc3)cc(-c3ccccc3)cc2-c2ccccc2)cc1,90,86,82,.,.,.,27,90
CC(=O)OC1CC2OC3C=C(C)CCC3(C)C1(C)C21CO1 (stereo not drawn),103,85,95,69,.,96,17,72
O=C(NC(Cc1ccccc1)P(=O)(O)Oc1ccccc1)OCc1ccccc1 (stereo not drawn),/,.,/,.,/,/,/,/
CC1CC(C)CC(C)C(O)C(C#N)=CC=CCC(C2CCCC2C(=O)O)OC(=O)CC(O)C(C)C1 (stereo not drawn),98,84,94,76,.,94,23,80
Cc1nc2ccccc2c(=O)n1-c1cccc([N+](=O)[O-])c1,.,.,.,.,.,.,/,/
